# Data: publication PMC6919601, “Identification of Plasmodium dipeptidyl aminopeptidase allosteric inhibitors by high throughput screening” (PLoS ONE, 2019)
# In all, about 110,000 compounds went through this assay and about 230 (0.21%) showed an effect of 50% or more. Only a selection was taken, and strong results are over-represented in it overall.
# Target: DPAP1 (Plasmodium falciparum, UniProt Q8IIJ9)
# Assay: primary screen, percent inhibition; read by cleavage of a fluorogenic dipeptide substrate; higher = more effect of the substance
# Set-up: species or system P. falciparum D10 trophozoite lysates; single well
# 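Note: 30 min substrate incubation versus DMSO and 10 µM JCP410 controls.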
# DPAP1, sequence (Q8IIJ9 whole entry, looked up): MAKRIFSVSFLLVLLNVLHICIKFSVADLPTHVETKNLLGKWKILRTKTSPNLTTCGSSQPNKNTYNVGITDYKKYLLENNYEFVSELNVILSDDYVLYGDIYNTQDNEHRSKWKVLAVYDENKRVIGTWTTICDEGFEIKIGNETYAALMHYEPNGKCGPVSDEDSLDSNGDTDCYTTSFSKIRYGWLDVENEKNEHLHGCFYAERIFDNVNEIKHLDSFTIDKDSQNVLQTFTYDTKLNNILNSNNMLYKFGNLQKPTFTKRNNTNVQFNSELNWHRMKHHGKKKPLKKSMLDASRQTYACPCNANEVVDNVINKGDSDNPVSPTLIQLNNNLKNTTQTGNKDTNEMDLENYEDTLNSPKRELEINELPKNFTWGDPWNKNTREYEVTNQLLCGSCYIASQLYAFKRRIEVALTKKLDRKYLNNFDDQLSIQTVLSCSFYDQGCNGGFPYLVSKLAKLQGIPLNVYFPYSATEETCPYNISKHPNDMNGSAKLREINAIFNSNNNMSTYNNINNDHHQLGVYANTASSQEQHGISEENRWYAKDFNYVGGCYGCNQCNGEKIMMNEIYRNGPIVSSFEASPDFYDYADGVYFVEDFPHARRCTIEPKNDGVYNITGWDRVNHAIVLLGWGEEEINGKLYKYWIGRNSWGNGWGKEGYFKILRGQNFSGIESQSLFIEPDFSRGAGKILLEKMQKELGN
row,Structure (SMILES),% Inhibition @ 10 uM [%]
1,CC(C)CCNc1c(-c2cccc(Cl)c2)[nH]c2c(C#N)cnn12,-4.71
2,Cc1cc(C(F)(F)F)nn1CC(=O)Nc1sc2c(c1C#N)CCCCC2,2.76
3,COc1ccc(C2CC(=O)N3CN(C(C)c4ccccc4)CSC3=C2C#N)cc1OC (stereo not drawn),28
4,CCOc1ccc(C(=O)CCNCCC(=O)O)cc1,44.5
5,CCSc1nc(-c2cccs2)cc(C(F)(F)F)c1C#N,82.6
6,N=C(Cc1cccc2ccccc12)NOC(=O)c1cccs1,3.66
7,Cc1cc(C)c2nc(N3CCCC(C(=O)N4CCCCCC4)C3)sc2c1 (stereo not drawn),1.8
8,Cc1ccc2nc(C)n3c4ccccc4c(NC(=O)c4ccccc4)c3c2c1,-6.87
9,COc1ccc(-c2noc(CCC(=O)NCc3cc(OC)ccc3OC)n2)cc1,0.675
10,Cc1cc(/C=C2\C(=N)N3N=C(S(C)(=O)=O)SC3=NC2=O)c(C)n1-c1cccc(C(F)(F)F)c1,3.53
11,COc1ccc(/C=C2\C(=N)N3N=C(S(C)(=O)=O)SC3=NC2=O)cc1,-5.27
12,O=C(O)C1Nc2c(cccc2C(F)(F)F)C2C=CCC12 (stereo not drawn),0.345
13,CCOC(=O)c1c(C)nc(C)c(C(=O)OCC)c1-c1ccccc1,1.57
14,O=C1C(Nc2cccc(O)c2)=C(N2CCCCC2)C(=O)c2ccccc21,0.162
15,CCOc1cc(Br)c(C=C2C(=O)NC(=O)NC2=O)cc1OC,-2.39
16,CC(C)n1c(-c2ccccc2)nc2ccccc21,-0.769
17,COc1cc(-c2nnc3sc(-c4ccc(C(C)(C)C)cc4)nn23)cc(OC)c1OC,2.89
18,Cc1sc(NC(=O)COc2ccc(Cl)cc2Cl)c(C#N)c1C,1.25
19,N#CC1=C2SCN(CCN3CCOCC3)CN2C(=O)CC1c1ccc(F)cc1 (stereo not drawn),49.5
20,O=C(NCc1ccccc1Br)C1CCCN(c2nnc(N3CCCC3=O)s2)C1 (stereo not drawn),-4.68
21,CCOc1ccc(C2CC(=O)N3CN(C)CSC3=C2C#N)cc1OC (stereo not drawn),47.5
22,COc1ccc(OC)c(CCNC(=O)c2noc3c2COc2ccccc2-3)c1,59.5
23,CCCCCCc1c(O)nc(S)nc1O,22.8
24,CC1=C(C#N)C(c2cccnc2)C2=C(O)CC(C)(C)CC2=N1 (stereo not drawn),-4.03
25,CC1=C(C(=O)Nc2ccc(Br)cc2)C(c2ccc(Cl)cc2)NC(=O)N1 (stereo not drawn),1.35

row,Structure (SMILES),% Inhibition @ 10 uM [%]
1,OC(c1ccccc1)c1nc2ccccc2n1CCc1ccccc1 (stereo not drawn),-2.92
2,N#CC1=C2SCN(Cc3ccco3)CN2C(=O)CC1c1cccc2ccccc12 (stereo not drawn),45.5
3,Cc1cc(C(=O)NCCc2ccccc2)c2c(C)nn(-c3ccccc3)c2n1,-6.46
4,CC(C)n1c(-c2ccc(C(=O)N3CCN(C)CC3)cc2)nc2ccccc21,83.9
5,O=C(c1cccs1)c1conc1C(=O)c1ccc(Br)cc1,93.8
6,Cc1ccc(C2C(C#N)=C(N)SC(N)=C2C#N)c(C)c1,27.4
7,Cc1cc(Br)ccc1OCC(=O)O/N=C(\N)c1cccnc1,-6.94
8,CCc1ccc(C2CC(=O)N3CN(C4CCCCC4)CSC3=C2C#N)cc1 (stereo not drawn),64.5
9,COc1ccc2c(c1)CCC1C2=NN(/C(C)=C/C(C)=O)C1c1ccc([N+](=O)[O-])cc1 (stereo not drawn),4.54
10,CC1(C)CC2=NC(S)=C(C#N)C(c3cccnc3)C2=C(O)C1 (stereo not drawn),67.3
11,Cc1nc(NC(=O)c2cc(Cl)ccc2Cl)ccc1Br,0.755
12,CCn1c2ccc(OC)cc2c2nc3ccccc3nc21,-3.13
13,CCn1cc2c(n1)-c1c(oc(C(=O)NCc3cccc(Br)c3)c1C)CC2,13.8
14,Cc1nnc(SCc2ccc(F)cc2)nc1O,3.62
15,Cn1cnc(S(=O)(=O)Nc2nnc(S)s2)c1,95.5
16,CCc1c(C#N)c(S)nc2c1CCC2,88.7
17,Cc1ccc(C)n1-c1nnc(N2CCC(C(=O)NCCc3ccc(Cl)cc3)CC2)s1,-4.04
18,CC(NCC(O)Cn1nnnc1-c1ccccc1)c1ccccc1 (stereo not drawn),2.5
19,CCOc1cc(CN2CCN(Cc3ccccc3)CC2)ccc1O,3.9
20,COc1ccccc1-c1nn2c(C3COc4ccccc4O3)nnc2s1 (stereo not drawn),7.5
21,O=C(c1ccccc1)c1conc1C(=O)c1ccc(Br)cc1,4.52
22,Cc1cc(Cl)ccc1N(CC(=O)Nc1ccc2c(c1)OCO2)S(=O)(=O)c1ccccc1,8.03
23,O=[N+]([O-])c1ccc(S(=O)(=O)n2cnc3ccccc32)cc1,2.81
24,Cc1cc(C)n(CC(O)Cn2c3ccccc3c3ccccc32)c(=O)n1 (stereo not drawn),80.2
25,CCN1CCc2c(sc3nc(S)nc(N)c23)C1,42.8

row,Structure (SMILES),% Inhibition @ 10 uM [%]
1,COc1ccccc1-c1coc2cc(OCC(=O)O)ccc2c1=O,-1.92
2,Cn1c(=O)c2c(nc(CN3CCc4ccccc4C3)n2CCc2ccccc2)n(C)c1=O,2
3,COc1cc(OC)cc(C(=O)Nc2ccc3c(c2)oc2ccccc23)c1,-4.91
4,Cc1ccc(C2CC(=O)N3CN(CCC(C)C)CSC3=C2C#N)cc1 (stereo not drawn),43.8
5,CCOC(=O)/C=C(\C)N1N=C2c3cc(OC)ccc3CCC2C1c1ccc(OC)cc1 (stereo not drawn),-4.49
6,c1ccc2c(c1)ncn2Cc1nnc2sc(-c3ccc4c(c3)OCCO4)nn12,45
7,O=C1NC(=O)c2c1cc1c3c2C2C=CCC2CN3CC2CC=CC12 (stereo not drawn),64.9
8,CCOC(=O)c1noc2c1COc1ccccc1-2,-1.51
9,C=C(C)Cn1c(C(C)NC(=O)CCC)nc2ccccc21 (stereo not drawn),1.41
10,CC(NC(=O)c1ccc(Br)cc1)C1COc2ccccc2O1 (stereo not drawn),3.24
11,N#C/C(=C\c1c(Oc2ccccc2Cl)nc2ccccn2c1=O)c1nc2ccccc2[nH]1,-1.86
12,Sc1nc(-c2ccc3c(c2)OCO3)cn1-c1cccc(Cl)c1,19.5
13,CCOc1ccc(CCNC(=O)c2noc3c2COc2ccccc2-3)cc1OCC,80.8
14,COc1ccc(CCNC(=O)c2noc3c2COc2ccc(C)cc2-3)cc1OC,-4.07
15,CCCSc1nc(N)c2c3c(sc2n1)CCCC3,10.6
16,CCC1(C)Cc2c(sc3nc(S)nc(N)c23)CO1 (stereo not drawn),62.9
17,CCCCN(C)C(=O)C1c2ccccc2C(=O)N(CCOC)C1c1c[nH]c2ccccc12 (stereo not drawn),5.62
18,N#Cc1c(C(F)(F)F)cc(-c2cccs2)nc1SCC(=O)Nc1nccs1,0.121
19,CN1CCN(S(=O)(=O)c2ccccc2)CC1,-0.127
20,CCn1c(C)cc(/C=C2/NC(=O)N(c3ccccc3)C2=O)c1C,-2.19
21,O=C(Cn1ncc2c3ccccc3nc-2c1O)N1CCC(c2ccccc2)C1 (stereo not drawn),2.36
22,COc1ccc2c(CNCc3ccccc3C)c(C(=O)O)n(Cc3ccc(F)cc3)c2c1,-4.16
23,CCCn1c(=N)c(S(=O)(=O)c2ccc(C)cc2)cc2c(=O)n3ccccc3nc21,3.99
24,Cn1c(=O)c2c(nc(CN3CCc4ccccc4C3)n2CCCc2ccccc2)n(C)c1=O,59.1
25,O=C(CSC1CC(=O)N(c2cccc(Cl)c2)C1=O)Nc1ccc(F)cc1 (stereo not drawn),2.13

row,Structure (SMILES),% Inhibition @ 10 uM [%]
1,O=C1CN(S(=O)(=O)c2ccccc2)CCN1S(=O)(=O)c1ccccc1,60.8
2,CC1CC(C)CN(CCCNC(=O)Cn2ncn3nc(-c4cccs4)cc3c2=O)C1 (stereo not drawn),2.27
3,CC(C)(C)c1ccc(C(=O)NCc2cccc3ccccc23)cc1,-3.48
4,CCOc1ccc(-c2cc(NC(=O)Cn3ncc4c(=O)oc5ccc(C)cc5c43)on2)cc1,-5.25
5,Cn1ccc(C(=O)Nc2sc3c(c2C(N)=O)CCCCC3)n1,47
6,Cc1ccc(C(C)C)c(Oc2nc3ccccn3c(=O)c2/C=C(\C#N)C(=O)NCc2ccccc2)c1,-1.43
7,Cc1ccnc(NC(=O)c2ccc(C)c(C)c2)c1,2.64
8,COc1ccc(C(=O)CC(=O)c2ccc(OC)c(OC)c2)c(O)c1,4.74
9,Cc1cc(C)c2oc(C(=O)Nc3nnc(C)s3)cc(=O)c2c1,-3.24
10,O=C(NCCc1c[nH]c2ccccc12)c1noc2c1COc1ccccc1-2,91.5
11,CSC1=C(C#N)C(C)C2=C(O)CC(C)(C)CC2=N1 (stereo not drawn),2.76
12,CC(C)CC(=O)Nc1ccc(-c2nc3cc(Cl)ccc3o2)cc1,-1.57
13,Cc1nc(C(=O)N[C@@H](CC(C)C)C(=O)NCC#N)nn1-c1ccc(Cl)cc1Cl,5.76
14,Cc1cc(C)c(C#N)c(S)n1,89.9
15,Cc1csc(NC(=O)C(CCS(C)(=O)=O)N2Cc3ccccc3C2=O)n1 (stereo not drawn),0.0322
16,CC(=O)N1CCN(C2CCc3ccccc3C2)CC1 (stereo not drawn),0.217
17,CCCCNC(=O)c1cn(C)c(=O)c2cc(OC)c(OC)cc12,-5.67
18,CCOc1ccc(C(=O)N(Cc2nc(-c3ccc(Cl)cc3)no2)C(C)C)cc1,-1.84
19,Cc1ccc(N(CC(=O)Nc2ccc(CC#N)cc2)S(=O)(=O)c2ccccc2)c(C)c1,-6.77
20,Cc1cc2ccccc2n1CCNC(=O)C(c1ccccc1)c1ccccc1,-4.89
21,COC(=O)Nc1ccc(S(=O)(=O)N2CCN(c3ccccc3OC)CC2)cc1,-5.13
22,COc1cccc(C2CC(=O)N3CN(CCc4sccc4C)CSC3=C2C#N)c1 (stereo not drawn),56.9
23,CCOC(=O)c1sc(C)c2c(O)nc(-c3ccccc3)nc12,-1.47
24,CN(c1ccc(C(=O)Nc2ccc(F)cc2)cc1)S(=O)(=O)c1ccccc1,-7.56
